The supplement of paper PMC3334620
Whole data set: some 33,000 sequences, median “E-score (-0.5 to 0.5)” near -8e-05, cut for the highest 2% near 0.23. This is one part of a sample in which the highest values are shown more often than they occur.

biological target: T1, Nrg2 (UniProt P38082); assay: PBM E-score (8-mer binding enrichment) (E-score (-0.5 to 0.5)); higher = stronger / more preferred TF binding; conditions: protein concentration: 100 nM; construct: GST-full length
T1 sequence: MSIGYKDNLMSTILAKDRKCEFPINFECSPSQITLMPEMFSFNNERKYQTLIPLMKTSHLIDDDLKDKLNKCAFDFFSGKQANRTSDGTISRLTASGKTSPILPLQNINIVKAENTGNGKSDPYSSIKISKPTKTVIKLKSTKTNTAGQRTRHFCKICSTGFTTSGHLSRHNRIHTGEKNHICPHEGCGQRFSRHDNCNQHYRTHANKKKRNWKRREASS
Experimental: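 Universal 'all 10-mer' protein binding microarrays (Agilent AMADID 015681) probed with GST-tagged S. cerevisiae TFs (full-length or DBD) made by in vitro transcription/translation (PURExpress), about 100-200 nM. Bound TF was detected with fluorescent anti-GST. Each ungapped 8-mer (which stands for itself and its reverse complement) is scored by the PBM enrichment score (E-score), a modified Wilcoxon-Mann-Whitney statistic from -0.5 to +0.5, computed with the Universal PBM Analysis Suite. Scale: above 0.35 generally sequence-specific binding.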

Sequence | PBM E-score
GTGGATTA | 0.0668
ACCCTGGC | 0.338
GATATTAA | 0.147
AAAGGGTT | 0.0608
AATGGCCG | -0.134
CGGGTTTA | 0.104
ATAAAAAT | 0.122
GCTGAGCA | 0.0693
CGGAGCAA | 0.0265
TAAAGCCA | 0.0522
CCTAAGGC | -0.191
GATCTCGC | 0.144
ACTGTGGA | -0.109
AACACGAC | 0.0492
CGCGCGAA | 0.157
CGGGCCAG | -0.0425
ATTAGTCG | 0.143
TCTCGCAA | -0.0499
ATATTGCA | 0.113
TATGCAAA | -0.0899
CGAAGACC | 0.0649
TGGAACAA | 0.155
ACTACCTG | 0.0949
GCTATCTA | -0.0754
ACCCCCAG | -0.291

Sequence | PBM E-score
ATATATTG | -0.0404
CCGCAGAA | 0.245
CGGGCCCC | 0.119
CTATGATA | 0.0584
CACTTCAC | -0.0837
GCGAATAA | 0.18
CGCTTGAA | 0.263
TGAGTCAA | 0.0756
AATACAAC | 0.185
GAACCCCA | 0.26
CTTAGTTA | 0.0769
CACGCGAG | 0.225
CTCGGCCA | 0.104
CAGGGAAC | 0.0728
AGCGTTAT | -0.0753
CAGGGTCG | 0.264
CGCTCGGC | 0.0597
GGCTTCCA | -0.186
AACGATTC | 0.0537
AAGACCCA | -0.181
GCACTAGA | -0.0716
TATAGACA | 0.0604
CTGTAGTA | 0.245
AACTATCG | 0.0118
CAAATGCC | -0.0811

Sequence | PBM E-score
GTTATTAA | 0.182
TCAGATGA | 0.148
GTTAACTA | 0.273
CACGGATG | -0.149
GACCCATA | 0.118
TTCGCGAA | 0.22
GCTCGAAC | 0.191
AATGCAAA | 0.244
AGGAACAC | 0.131
ATTTACTC | 0.271
AGTGAAGC | 0.054
CTAACCCA | -0.00624
GTGCATCA | 0.129
AGACTGAC | -0.1
GCTACCCA | -0.152
ATACTGAG | 0.255
CCGGGTCC | -0.171
GGCGAAGA | -0.0414
CGAAAAGA | 0.199
ACGAGGGC | 0.0428
CACAATAC | 0.173
GTCTTGCA | 0.0101
CAGCGCCG | -0.09
ACAAGATA | 0.103
CCTTGGAC | -0.165

Sequence | PBM E-score
ATTAAAAA | 0.246
AGTGGCTG | 0.126
ATCTCAAT | 0.0327
GGGATCAA | -0.0876
AGAACCGC | 0.0943
AACCCTGA | 0.385
CTATATAA | 0.0499
AGTTCGAG | 0.223
ACCAGCAA | 0.245
CTTACCCA | 0.0294
CCGACAGA | 0.141
TGTTGTAA | 0.102
AATTATAC | 0.122
CACTTCGA | 0.0548
CTAATTGA | 0.0446
ATACATGC | -0.0508
GTGTAGTA | -0.0167
CAAGACCG | -0.00525
GGCCCTTA | 0.185
ACAACCAT | 0.24
ATATACAA | 0.237
AACTTATC | 0.121
CCTTTAAG | -0.0435
ATTTCCAA | -0.0757
CGAGCTGA | 0.243

Sequence | PBM E-score
ACCCTGTG | 0.289
AACCCGCC | 0.00993
AATCGATC | 0.0541
CACTACTG | 0.077
GCAGGGAA | 0.238
ATTTCGCG | 0.275
AACTCGGT | -0.00163
CAATTGCA | -0.0952
GCATATCA | 0.256
CAGGCGCA | -0.114
CTGCGCGC | 0.306
GCGCACGC | -0.0951
AGTAGGAA | -0.0957
CGGCGCCG | 0.25
ACCAACTC | -0.0268
TCAACTAA | 0.0939
AGAGCTGA | 0.00384
CAATTCGC | 0.277
GACCTCGA | 0.126
GAGATATC | 0.282
CGCGGGGA | 0.165
GATACATC | 0.134
AAGGGGTG | -0.00477
AGTATAAC | -0.131
TATGGGGA | 0.283

Sequence | PBM E-score
CTCCGAAA | -0.0954
CCCTGTAC | 0.208
CGAGTTAC | 0.215
CATCATTA | 0.231
GTCCCTTA | 0.288
CTTCGTCC | -0.114
CGTGGGGA | 0.121
CAACCGCA | 0.0352
CCCGACAG | -0.165
AATAAAGT | 0.252
ACGAATTA | 0.1
CGAATACA | 0.0068
CTTCTCTA | -0.137
AGCGAACA | 0.0707
TCGCGCGA | 0.138
CACCCTGG | 0.0652
ATAGTCGA | 0.264
GAGACCAA | 0.241
GGCGACAA | -0.0104
AGCACGGG | -0.00766
ACGACCAA | -0.12
ACGAATGA | 0.156
CGTTAAAG | 0.00135
AAGTCCGA | -0.0535
CACGCAGG | 0.0602

Sequence | PBM E-score
GGCGAACA | -0.00418
GCTCAAGC | -0.0931
GCTGAAAA | 0.114
GATTATAC | 0.235
TAAGGACA | -0.0222
AGATTACG | 0.121
AAATCGAC | 0.237
GTTAGGCA | -0.146
GAGGCCTC | -0.327
AACGGCAC | -0.244
CATTTATC | 0.0481
GTGTAGAA | -0.191
AACTACTG | 0.0512
CAAGCGGC | 0.0964
ATAGCCGG | -0.145
AAGCTAAT | 0.11
AAGGTCCA | 0.073
GACATACA | 0.246
AGCGATCG | 0.24
TCAATACA | 0.0827
AGCAAACA | 0.0834
GGAGGCAA | -0.141
